In PubChem BioAssay:
Values joined by “and” are separate entries in the source; they are usually repeats but may differ in a detail not shown here. Equal entries are not always repeated. Inconclusive results are not listed. Active and inactive are the calls of the source.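 Rule for the calls, unless noted: active = normalized viability below 100% at a tested concentration; inactive = the rest.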

Key:
[1] = viability loss in pontine glioma line – cell-based, SU-DIPG-XXV, MIPE5.0, CellTiter-Glo, qHTS, dose response (AID 1347065; cut-off not given, nearly all actives have AC50 up to about 26 µM;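 note: cells exposed to compound for 48 hours before ATP readout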); conditions: CellTiter-Glo ATP luminescence
[2] = SU-DIPG-VI glioma cell viability, MIPE4.0 library, CellTiter-Glo luminescence, qHTS (AID 1347066; cut-off not given, nearly all actives have AC50 up to about 30 µM;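 note: cells exposed to compound for 48 hours before readout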); conditions: CellTiter-Glo ATP luminescence
[3] = JHH-DIPG-1 glioma cell viability, MIPE5.0 library, CellTiter-Glo luminescence, qHTS (AID 1347067; cut-off not given, nearly all actives have AC50 up to about 26 µM;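 note: cells exposed to compound for 48 hours before readout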); conditions: JHH-DIPG-1 glioma viability, CellTiter-Glo ATP luminescence
[4] = SU-DIPG-XXV glioma cell viability, MIPE5.0 library, qHTS (AID 1347068; cut-off not given, nearly all actives have IC50 up to about 30 µM)
[5] = survival rescue of mitochondrial mutant cells in low glucose, primary screen, MELAS cybrids, Rieske KO mouse fibroblasts, CellTiter-Glo (AID 1508586;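 active = mean z-score across replicates of 1.96 or higher in either the MELAS or the Rieske mutant cell line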;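 note: z relative to plate mean and SD of compound and empty wells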)
[6] = ovarian cancer cell viability with rucaparib, profiling panel, oncology-focused library, rucaparib conditional (AID 1508598); conditions: patient-derived ovarian cancer cells, CellTiter-Glo viability, 144 h, stronger effect = lower value
[7] = LFS_MB_P medulloblastoma growth inhibition, cell-based, chromothripsis tumors, cisplatin or BGB combos (AID 1671449; in the data active = inhibition above about 80%;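 note: cells exposed for 96 hours; 0% = vehicle DMSO and 100% = killing by high DMSO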); conditions: LFS_MB_P medulloblastoma cells
[8] = HDN33 neuroblastoma growth inhibition, cell-based, chromothripsis tumors, cisplatin or BGB combos (AID 1671450; in the data active = inhibition above about 80%;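 note: cells exposed to compound for four days; 0% = vehicle DMSO and 100% = cell killing by high DMSO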); conditions: HDN33 neuroblastoma cells, stronger effect = higher value
[9] = ICB984 medulloblastoma cell growth inhibition, synergistic combos for chromothripsis tumors, cisplatin or BGB combos (AID 1671451; call rule not given here;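 note: cells exposed for 96 hours before readout; 0% = vehicle DMSO and 100% = killing by high DMSO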); conditions: ICB984 medulloblastoma cells, drug combinations, stronger effect = higher value
[10] = LFS_MB_1R medulloblastoma cell growth inhibition, synergistic combos for chromothripsis tumors, cisplatin or BGB combos (AID 1671452; in the data active = inhibition above about 80%;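 note: cells exposed for 96 hours before readout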); conditions: LFS_MB_1R medulloblastoma cells, stronger effect = higher value
[11] = HTB85 osteosarcoma cell growth inhibition, synergistic combos for chromothripsis tumors, BGB or cisplatin IC20 combos (AID 1671453; in the data active = inhibition above about 80%;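 note: cells exposed for 96 hours before readout; 0% = vehicle DMSO and 100% = high DMSO killing control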); conditions: HTB85 osteosarcoma cells, drug combinations, stronger effect = higher value
[12] = CRL2098 osteosarcoma cell growth inhibition, synergistic combos for chromothripsis tumors, BGB or cisplatin IC20 combos (AID 1671454; in the data active = inhibition above about 80%;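 note: cells exposed for 96 h before readout; 0% = vehicle DMSO and 100% = killing by high DMSO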); conditions: CRL2098 osteosarcoma cells, drug combinations, stronger effect = higher value
[13] = HD-MB03 medulloblastoma cell growth inhibition, synergistic combos for chromothripsis tumors, BGB or cisplatin IC20 combos (AID 1671455; in the data active = inhibition above about 83%;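 note: 0% = vehicle DMSO and 100% = high DMSO as cytotoxic control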); conditions: HD-MB03 medulloblastoma cells, stronger effect = higher value
[14] = phospholipid biosynthesis inhibitors in animal cells, primary screen, cell-based, LOPAC library, screen 4 (AID 1347384; call rule not given here); conditions: phospholipid biosynthesis inhibition screen, at 10 µM
[15] = biological target: NAD(+) hydrolase SARM1 (Homo sapiens) (UniProt Q6SZW1); assay: SARM1 TIR NADase inhibitors, cell lysate, NAD-Glo luminescence (AID 1508614;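 active = compound whose remaining NAD level is above about 45 nM, limit read from the data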;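 note: higher remaining NAD means stronger inhibition of SARM1 NADase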); conditions: SAM-TIR HEK293T lysate NADase, at 1 µM, stronger effect = higher value
[16] = biological target: Mitogen-activated protein kinase 7 (Homo sapiens) (UniProt Q13164); assay: ERK5 transactivation activators in reporter cells, primary screen, cell-based, HTS (AID 1508626;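 active = luciferase signal above three times the same-plate solvent-only control wells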;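 note: luciferase driven by Gal4-ERK5 fusion binding five Gal4 sites before minimal TATA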); conditions: HeLa Gal4-ERK5 transactivation, 18 h, at 5 µM, stronger effect = higher value
[17] = modifiers of HSF1 nuclear foci, imaging, Selleck Cancer Library (AID 1347162; in the data active = plate-normalised HSF1 focus index below about 0.46); conditions: human cells, at 10 µM; SSMD: measured here: HSF1 foci SSMD mean; cell count: measured here: cell number; plate-normalised HSF1 focus index: stronger effect = lower value
[18] = viability rescue of complex I mutant cybrids, primary screen, cell-based, galactose medium, ATP luminescence (AID 1645843;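 active = z-score of at least 1.8 in each of two replicates, scored against plate mean and spread of sample wells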;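 note: positive z means more ATP and so rescue of galactose-driven cybrid death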); conditions: complex I mutant cybrid cells, 72 h, stronger effect = higher value
[19] = MELAS cybrid survival, CellTiter-Glo 48 h, stronger effect = higher value
[20] = Rieske KO mouse fibroblast survival, CellTiter-Glo 72 h
[21] = at 0.000305 µM, OCI-C5x cells, with rucaparib 10 µM, 100% = cells with rucaparib alone
[22] = at 0.000305 µM, OCI-C5x cells, without rucaparib
[23] = at 0.000305 µM, OCI-P5x cells, with rucaparib 20 µM, 100% = cells with rucaparib alone
[24] = at 0.000305 µM, OCI-P5x cells, without rucaparib
[25] = at 0.00122 µM, OCI-C5x cells, with rucaparib 10 µM, 100% = cells with rucaparib alone
[26] = at 0.00122 µM, OCI-C5x cells, without rucaparib
[27] = at 0.00122 µM, OCI-P5x cells, with rucaparib 20 µM, 100% = cells with rucaparib alone
[28] = at 0.00122 µM, OCI-P5x cells, without rucaparib
[29] = at 0.00488 µM, OCI-C5x cells, with rucaparib 10 µM, 100% = cells with rucaparib alone
[30] = at 0.00488 µM, OCI-C5x cells, without rucaparib
[31] = at 0.00488 µM, OCI-P5x cells, with rucaparib 20 µM, 100% = cells with rucaparib alone
[32] = at 0.00488 µM, OCI-P5x cells, without rucaparib
[33] = at 0.0195 µM, OCI-C5x cells, with rucaparib 10 µM, 100% = cells with rucaparib alone
[34] = at 0.0195 µM, OCI-C5x cells, without rucaparib
[35] = at 0.0195 µM, OCI-P5x cells, with rucaparib 20 µM, 100% = cells with rucaparib alone
[36] = at 0.0195 µM, OCI-P5x cells, without rucaparib
[37] = at 0.0781 µM, OCI-C5x cells, with rucaparib 10 µM, 100% = cells with rucaparib alone
[38] = at 0.0781 µM, OCI-C5x cells, without rucaparib
[39] = at 0.0781 µM, OCI-P5x cells, with rucaparib 20 µM, 100% = cells with rucaparib alone
[40] = at 0.0781 µM, OCI-P5x cells, without rucaparib
[41] = at 0.313 µM, OCI-C5x cells, with rucaparib 10 µM, 100% = cells with rucaparib alone
[42] = at 0.313 µM, OCI-C5x cells, without rucaparib
[43] = at 0.313 µM, OCI-P5x cells, with rucaparib 20 µM, 100% = cells with rucaparib alone
[44] = at 0.313 µM, OCI-P5x cells, without rucaparib
[45] = at 1.25 µM, OCI-C5x cells, with rucaparib 10 µM, 100% = cells with rucaparib alone
[46] = at 1.25 µM, OCI-C5x cells, without rucaparib
[47] = at 1.25 µM, OCI-P5x cells, with rucaparib 20 µM, 100% = cells with rucaparib alone
[48] = at 1.25 µM, OCI-P5x cells, without rucaparib
[49] = at 5 µM, OCI-C5x cells, with rucaparib 10 µM, 100% = cells with rucaparib alone
[50] = at 5 µM, OCI-C5x cells, without rucaparib
[51] = at 5 µM, OCI-P5x cells, with rucaparib 20 µM, 100% = cells with rucaparib alone
[52] = at 5 µM, OCI-P5x cells, without rucaparib
[53] = measured here: combination with BGB IC40, at 0.05 µM

Chain of Mitogen-activated protein kinase 7 (Homo sapiens) (Q13164 whole entry, looked up, the tested form may be a part): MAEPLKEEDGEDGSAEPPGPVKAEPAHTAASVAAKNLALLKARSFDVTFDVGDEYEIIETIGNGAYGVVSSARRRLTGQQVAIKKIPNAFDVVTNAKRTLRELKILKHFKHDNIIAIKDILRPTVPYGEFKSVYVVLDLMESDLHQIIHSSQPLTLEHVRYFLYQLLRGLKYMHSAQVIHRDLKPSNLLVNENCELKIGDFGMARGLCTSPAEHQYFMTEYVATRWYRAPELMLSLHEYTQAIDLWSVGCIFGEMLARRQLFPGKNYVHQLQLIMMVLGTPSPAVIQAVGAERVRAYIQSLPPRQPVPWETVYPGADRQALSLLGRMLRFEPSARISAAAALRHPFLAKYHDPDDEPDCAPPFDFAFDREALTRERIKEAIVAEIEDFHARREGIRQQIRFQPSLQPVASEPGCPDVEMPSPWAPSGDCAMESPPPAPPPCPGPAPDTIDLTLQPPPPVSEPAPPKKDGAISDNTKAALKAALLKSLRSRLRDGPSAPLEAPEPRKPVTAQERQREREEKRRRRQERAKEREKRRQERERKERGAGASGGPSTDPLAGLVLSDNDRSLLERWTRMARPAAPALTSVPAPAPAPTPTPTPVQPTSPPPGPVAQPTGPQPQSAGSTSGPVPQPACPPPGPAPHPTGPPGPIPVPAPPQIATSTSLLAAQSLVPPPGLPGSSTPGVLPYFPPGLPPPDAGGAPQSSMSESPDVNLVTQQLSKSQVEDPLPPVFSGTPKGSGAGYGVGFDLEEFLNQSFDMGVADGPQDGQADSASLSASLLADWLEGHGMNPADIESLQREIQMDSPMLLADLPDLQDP
Chain of NAD(+) hydrolase SARM1 (Homo sapiens) (Q6SZW1 whole entry, looked up, the tested form may be a part): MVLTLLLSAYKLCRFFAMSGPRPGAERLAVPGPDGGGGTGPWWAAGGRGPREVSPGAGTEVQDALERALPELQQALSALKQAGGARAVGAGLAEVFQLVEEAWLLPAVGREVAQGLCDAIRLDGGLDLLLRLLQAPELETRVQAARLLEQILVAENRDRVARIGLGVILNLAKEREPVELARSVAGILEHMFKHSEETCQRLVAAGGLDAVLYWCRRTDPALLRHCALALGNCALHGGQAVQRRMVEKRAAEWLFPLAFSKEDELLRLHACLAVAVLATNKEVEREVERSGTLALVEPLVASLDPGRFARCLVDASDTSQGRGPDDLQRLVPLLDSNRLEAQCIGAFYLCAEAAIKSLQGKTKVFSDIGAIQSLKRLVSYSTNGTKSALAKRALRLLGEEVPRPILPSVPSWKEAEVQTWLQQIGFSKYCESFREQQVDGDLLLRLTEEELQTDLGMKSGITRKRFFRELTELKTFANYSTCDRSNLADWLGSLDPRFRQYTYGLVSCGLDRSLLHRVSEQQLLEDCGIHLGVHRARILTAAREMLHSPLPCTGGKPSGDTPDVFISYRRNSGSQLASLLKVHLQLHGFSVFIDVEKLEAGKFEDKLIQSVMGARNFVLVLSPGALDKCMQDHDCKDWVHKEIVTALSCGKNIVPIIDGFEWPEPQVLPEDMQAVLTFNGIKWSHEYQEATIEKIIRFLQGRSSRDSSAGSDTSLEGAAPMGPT

Cc1nc2ccc(CN(C)c3ccc(C(=O)N[C@@H](CCC(=O)O)C(=O)O)s3)cc2c(=O)[nH]1
77.1%: inhibition ([8]; BGB combo, at 5 µM)
71.9%: inhibition ([13]; measured here: combo with BGB at IC20, at 0.5 µM)
-41.1%: inhibition ([9]; cisplatin combo, at 5 µM)
10.6%: inhibition ([11]; single agent, at 5 µM)
35.1%: inhibition ([12]; measured here: combination with BGB at IC20, at 0.5 µM)
-6.83%: inhibition ([10]; measured here: combination with cisplatin, at 5 µM)
2.07%: inhibition [7, 53]
-19.6%: inhibition ([11]; measured here: with BGB IC20, at 0.5 µM)
-26.4%: inhibition ([10]; measured here: combination with cisplatin, at 0.5 µM)
75.6%: inhibition ([8]; cisplatin combo, at 5 µM)
-25.4%: inhibition ([7]; measured here: combination with cisplatin, at 0.5 µM, stronger effect = higher value)
-36.4%: inhibition ([7]; measured here: combination with cisplatin, at 5 µM, stronger effect = higher value)
-19.7%: inhibition ([9]; BGB IC20 combo, at 0.005 µM)
-24.2%: inhibition [10, 53]
75.7%: inhibition ([8]; measured here: with BGB IC20 combination, at 0.5 µM)
73.8%: inhibition ([8]; measured here: with cisplatin IC20 combination, at 0.5 µM)
-6.5%: inhibition ([7]; measured here: combination with BGB IC20, at 0.005 µM)
-8.4%: inhibition ([9]; measured here: 5 uM single agent, at 5 µM)
62.3%: inhibition ([12]; measured here: combination with cisplatin at IC20, at 0.5 µM)
-9.72%: inhibition ([11]; measured here: with BGB IC20, at 5 µM)
-33.6%: inhibition ([7]; measured here: combination with BGB IC40, at 0.005 µM)
-53.1%: inhibition ([9]; cisplatin combo, at 0.05 µM)
-47.3%: inhibition ([9]; BGB IC40 combo, at 0.05 µM)
inactive: outcome [1] | outcome [2] | outcome [3] | outcome [4] | z-score [5, 19] -0.789 | viability [6, 21] 114% | viability [6, 23] 107% | viability [6, 24] 104% | viability [6, 25] 115% | viability [6, 27] 108% | viability [6, 28] 106% | viability [6, 31] 114% | viability [6, 32] 109% | viability [6, 35] 116% | viability [6, 36] 110% | viability [6, 39] 118% | viability [6, 40] 111% | viability [6, 43] 119% | viability [6, 44] 111% | viability [6, 47] 111% | viability [6, 48] 116% | viability [6, 51] 124% | viability [6, 52] 113% | inhibition ([7]; at 0.5 µM, stronger effect = higher value) -8.68% | inhibition ([8]; at 0.5 µM) 77.4% | inhibition ([9]; at 0.5 µM) -21.4% | inhibition ([10]; at 0.5 µM) -22.3% | inhibition ([11]; at 0.5 µM) -11% | inhibition ([12]; at 0.5 µM) 54.5% | inhibition ([13]; at 0.5 µM) 78.5%
79.7%: inhibition ([13]; measured here: combo with cisplatin at IC20, at 0.5 µM)
-17.6%: inhibition ([11]; measured here: with cisplatin IC20, at 0.5 µM)
-23.4%: inhibition ([9]; cisplatin combo, at 0.5 µM)
82.5%: inhibition ([8]; single agent, at 5 µM)
-58.4%: inhibition ([9]; BGB IC40 combo, at 0.005 µM)
2.95%: inhibition ([11]; measured here: with cisplatin IC20, at 5 µM)
active: viability [6, 22] 92.6% | viability [6, 26] 84.6% | viability [6, 29] 72.8% | viability [6, 30] 55.7% | viability [6, 33] 19.2% | viability [6, 34] 17.1% | viability [6, 37] 16.3% | viability [6, 38] 17.6% | viability [6, 41] 15.6% | viability [6, 42] 19.3% | viability [6, 45] 14.5% | viability [6, 46] 17.5% | viability [6, 49] 16.1% | viability [6, 50] 19.3%
-1.02: z-score [5, 20]

CCOC(=O)c1ncn2c1CN(C)C(=O)c1cc(F)ccc1-2
0.977 and -0.775: z-score [5, 20]
inactive: outcome [1] | outcome [2] | outcome [3] | outcome [4] | outcome [14] | z-score [5, 19] 0.109 and 0.0778 | remaining NAD [15] 10 nM | luciferase signal [16] 60 AU

COc1ccccc1OCC(O)CN1CCN(CC(=O)Nc2c(C)cccc2C)CC1 (stereo unspecified)
active: viability [6, 27] 96% | viability [6, 31] 93.5% | viability [6, 35] 94.5% | viability [6, 43] 94.5% | viability [6, 48] 92.6% | viability [6, 49] 67.5% | viability [6, 50] 39.4% | viability [6, 51] 49.6% | viability [6, 52] 23.6%
2.29: SSMD [17]
inactive: outcome [1] | outcome [2] | outcome [3] | outcome [4] | plate-normalised HSF1 focus index [17] 1.14 | outcome [14] | viability [6, 21] 108% | viability [6, 22] 113% | viability [6, 23] 102% | viability [6, 24] 108% | viability [6, 25] 114% | viability [6, 26] 124% | viability [6, 28] 106% | viability [6, 29] 115% | viability [6, 30] 113% | viability [6, 32] 109% | viability [6, 33] 106% | viability [6, 34] 107% | viability [6, 36] 108% | viability [6, 37] 108% | viability [6, 38] 114% | viability [6, 39] 101% | viability [6, 40] 106% | viability [6, 41] 110% | viability [6, 42] 118% | viability [6, 44] 107% | viability [6, 45] 102% | viability [6, 46] 121% | viability [6, 47] 104% | remaining NAD [15] 10 nM | luciferase signal [16] 56 AU | z-score [18] -0.345 and -0.115 and 0.005
7450: cell count [17]
